Source: PubChem
Only a selection was taken, and hits are over-represented in it overall.
SF1 inhibitor – inhibitors of human nuclear receptor SF-1; Q13285; CHO-K1 Gal4-SF-1 LBD luciferase reporter; inhibition, % at 10 µM; 0.55% of 65,000 active;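 active = inhibition above the mean inhibition of all tested compounds plus 3 SD, cut at about 48% in these data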;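 also: 0% = SF-1 transfected cells with DMSO and 100% = mock-transfected cells lacking SF-1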
An asterisk follows results filed as active.

Results for Cc1c2cnn(CC(=O)N3CCC4(CC3)OCCO4)c(=O)c2c(C)n1Cc1ccccc1F ?
SF1 inhibitor: 1

Results for CCn1c(=O)cc(OCC(=O)N2CCN(Cc3ccc4c(c3)OCO4)CC2)c2ccccc21 ?
SF1 inhibitor: 17

What do the screens show for `Cc1cccc(NC(=O)CSc2nnc([C@@H](N)Cc3c[nH]c4ccccc34)o2)c1C`?
SF1 inhibitor: -13

How did O=c1cccc2n1CC1CC2CN(C(c2cccc(F)c2)c2sc3ncnn3c2O)C1 (stereo unspecified) do in these assays?
SF1 inhibitor: 2

How did O=C(Cn1c2c(c(-c3ccccc3Cl)cc1=O)CCC2)N1CCC2(CC1)OCCO2 do in these assays?
SF1 inhibitor: 15

Results for COc1ccccc1-n1c(-c2ccoc2)nc2ccccc2c1=O ?
SF1 inhibitor: 4

What do the screens show for `CC12CCCCC1=[N+]([O-])CN2O` (stereo unspecified)?
SF1 inhibitor: -8

How did COC(=O)CC1NC2CCCCC2NC1=O (stereo unspecified) do in these assays?
SF1 inhibitor: -14

Results for O=C(Cc1ccccc1)N1CCN(CC2CC=CCC2)CC1 (stereo unspecified) ?
SF1 inhibitor: 12

Results for C[C@H]1CCC/C=C/C2C[C@H](O)CC2[C@H](O)/C=C/C(=O)O1 (stereo partly specified) ?
SF1 inhibitor: 80*

Results for CC(=NCC1CCCO1)c1c(O)n(-c2ccc(Cl)cc2)c(=O)[nH]c1=O (stereo unspecified) ?
SF1 inhibitor: 11

What do the screens show for `CCCCn1c(=O)c(C(=O)Nc2cnccn2)c(O)c2ccccc21`?
SF1 inhibitor: 14

How did COc1cc2nc(CN3CC=C(c4ccccc4)CC3)[nH]c(=O)c2cc1OC do in these assays?
SF1 inhibitor: 88*

How did Cc1cnn(C2CCN(C)CC2)c1N do in these assays?
SF1 inhibitor: -12

What do the screens show for `CCn1nc(-c2ccccc2)nc2c(=O)n(C)c(=O)nc1-2`?
SF1 inhibitor: 95*
